Data on 14 molecules can be found in PubChem BioAssay (NCATS).

Inconclusive results are not listed. Entries that show only a call come without a potency. Activity calls are given as the source filed them. Calls come from the whole dose curve; as a rule, active = well fitted curve in the direction sought with a large enough effect; inconclusive = small, poorly fitted or top-dose-only effect, or another doubt; inactive = no such curve, though single readings can be large; an effect the other way counts as inactive or inconclusive.

In assay [1] the target is Calcium and integrin-binding protein 1 (Homo sapiens) (UniProt Q99828). Put plainly: Primary qHTS for Identification of Calcium Integrin Binding Protein 1 (CIB1) Competitor (AID 1508620). Note: potency is the fitted concentration of half-maximal effect. The conditions noted are these: CIB1-GST / FITC-alphaIIb peptide fluorescence polarization; series mostly up to 57.7 µM. In short, it runs like this: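 Fluorescence polarization competition: GST-tagged CIB1 (1 uM final) preincubated with compound 15 min at room temperature, then FITC-labelled alphaIIb peptide (100 nM final) added. After 15 min at room temperature, polarization read at Ex 480/Em 540.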
Sequence of Calcium and integrin-binding protein 1 (Homo sapiens) (Q99828 whole entry, looked up): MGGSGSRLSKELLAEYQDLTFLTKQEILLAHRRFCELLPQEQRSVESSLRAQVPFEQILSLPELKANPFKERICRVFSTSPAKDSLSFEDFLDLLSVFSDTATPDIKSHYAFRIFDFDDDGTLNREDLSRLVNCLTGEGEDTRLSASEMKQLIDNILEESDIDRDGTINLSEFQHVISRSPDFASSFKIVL

Assay [2] in a line: Primary qHTS for small molecule stabilizers of the endoplasmic reticulum resident proteome: Secreted ER Calcium Modulated Protein (SERCaMP) assay (AID 1508630). The conditions noted are these: SH-SY5Y GLuc-SERCaMP (Gaussia luciferase released on ER calcium loss) secretion, thapsigargin, luminescence; series mostly up to 38.4 µM. The gist of the method:
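GLuc-SERCaMP-expressing SH-SY5Y cells, pretreated 16 h with compound, are challenged with thapsigargin to empty ER calcium stores; after 4 h, coelenterazine is added directly to the medium and luminescence is imaged.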

`Oc1cc(O)cc(C=Cc2ccc(O)c(O)c2)c1`: the Potency entry in assay [1] and in assay [2] was “inactive” throughout.
For `CCC(=O)NCC[C@@H]1CCc2ccc3c(c21)CCO3`, the Potency entry in assay [1] and in assay [2] was “inactive” each time.
On to `COc1cc2ncnc(Nc3cc(Br)c(O)c(Br)c3)c2cc1OC`, for which the Potency entry in assay [1] and in assay [2] was “inactive” each time.
As for `CNC(=O)c1ccc2c(C(=Nc3cccc(CN(C)C)c3)c3ccccc3)c(O)[nH]c2c1`, the Potency result in assay [1] and in assay [2] was “inactive” each time.
For `O=C(CC12CC3CC(CC(C3)C1)C2)Nc1cccc2nc(NCCNCCO)ccc12`, the Potency entry in assay [1] and in assay [2] was “inactive” throughout.
As for `Fc1ccc(C(c2ccc(F)cc2)N2CCN(CC=Cc3ccccc3)CC2)cc1`, the Potency in assay [1] was 19.2 µM (active). Moreover, the Potency entry in assay [2] is “inactive”.
As for `Cc1ccc(C(=O)N(CCCN)[C@@H](c2nc3cc(Cl)ccc3c(=O)n2Cc2ccccc2)C(C)C)cc1`, the Potency entry in assay [1] and in assay [2] was “inactive” each time.
Regarding `COc1nccc(-c2c(-c3ccc(F)cc3)ncn2C2CCNCC2)n1`, the Potency result in assay [1] and in assay [2] was “inactive” throughout.
As to `C[C@@]1(c2cc(-c3cncnc3)c(F)cc2F)CCSC(N)=N1`, the Potency entry in assay [1] and in assay [2] was “inactive” in each case.
On to `CC(C)(C)c1[nH]cnc1C=c1[nH]c(=O)c(=Cc2ccccc2)[nH]c1=O`, for which the Potency result in assay [1] and in assay [2] was “inactive” each time.
Consider `CCN1CCC(n2cc(CNc3cc(Cl)c4ncc(C#N)c(Nc5ccc(F)c(Cl)c5)c4c3)nn2)CC1`, for which the Potency result in assay [1] and in assay [2] was “inactive” in each case.
Take `COC(=O)Nc1ccc(-c2nc(N3CCOCC3)c3cnn(C4CCN(C(=O)OC)CC4)c3n2)cc1`: the Potency result in assay [1] and in assay [2] was “inactive” throughout.
Consider `COC(=O)[C@H](c1ccccc1Cl)N1CCc2sccc2C1`, for which the Potency result in assay [1] and in assay [2] was “inactive” each time.
As for `Nc1nc(Cl)nc2c1ncn2[C@@H]1O[C@H](CO)[C@@H](O)[C@H]1F`, the Potency result in assay [1] and in assay [2] was “inactive” each time.
